# Results taken from article PMC4552634, “A New Set of Chemical Starting Points with Plasmodium falciparum Transmission-Blocking Potential for Antimalarial Drug Discovery” (PLoS ONE, 2015).
# The campaign covered roughly 13,000 compounds. About 3,200 (25%) showed an effect of 50% or more. The list shows a part of the results.
# System: P. falciparum stage V gametocytes
# Parameters: BacTiter-Glo ATP luminescence viability of purified stage V gametocytes in 384-well plates, per cent inhibition versus DMSO
# Conditions: 48 h, 5 µM; inhibitor
row,SMILES,% Inhibition
1,Cc1[nH]c(C)c(-c2ccc(-c3ccc(OC(F)(F)F)cc3)nc2)c(=O)c1Br [TCMDC-136016],67.89%
2,Cc1nc2sccn2c1C(=O)NCCc1ccccc1Cl [TCMDC-136538],1.524%
3,Cc1cccc2nc(-c3ccc(-c4cccc(CNCc5cnn(-c6ccccc6)n5)c4)s3)[nH]c12.O=C(O)C(F)(F)F [TCMDC-132972],-22.07%
4,O=C(/C=C/c1ccc(Cl)c(Cl)c1)NCCCCCN1CCCN(C(=O)Nc2ccc([N+](=O)[O-])cc2)CC1 [TCMDC-135754],-58.55%
5,O=C(NC1CCCCC1)C1CCCN(C(=O)c2ccc(O)c(-c3ccc(Cl)c(Cl)c3)c2)C1 (centres unmarked) [TCMDC-140884],5.577%
6,CN1CCC(C(=O)Nc2cccc(-c3ccc(-c4nc5ccccc5[nH]4)cc3)c2)CC1 [TCMDC-132186],-0.3438%
7,COc1ccc2nccc(N3CCC(NCCNS(=O)(=O)c4ccc5c(c4)NC(=O)CS5)C3)c2n1 (stereo not drawn) [TCMDC-134527],-17.46%
8,CC[C@H]1CN2CC[C@H]1C[C@H]2[C@H](O)c1cc(N2CCCC(CO)C2)nc2ccc(OC)cc12 (some centres unmarked) [TCMDC-141417],-19.77%
9,O=C(NCCN1CCC(c2ccncc2)CC1)c1cccc(Nc2nccc(Nc3ccc(Oc4ccccc4)cc3)n2)c1 [TCMDC-138607],-52.85%
10,C=CCC(CC=C)N1C(=O)C(c2ccccc2)(c2ccccc2)N=C1N [TCMDC-136807],5.028%
11,CCCn1c(=N)c(C(=O)NCCc2ccccc2)cc2c(=O)n3cccc(C)c3nc21 [TCMDC-125084],4.719%
12,CN(C)CCCOc1ccc(CNCC(C)(C)c2nc(-c3ccc(Cl)c(O)c3)c(-c3ccncc3)[nH]2)cc1 [TCMDC-140650],71.95%
13,CC(C)Oc1cc2c(cc1NS(=O)(=O)c1ccc(-c3ccc(Cl)cc3)cc1F)CCN(C)CC2 [TCMDC-141589],-14.09%
14,Cc1c(Cc2ccccc2Br)cnc2nc(N)nc(N)c12 [TCMDC-137244],-16.64%
15,COc1cc(Nc2nccc(N3CCC(NC(=O)C(C)c4ccc(Cl)cc4)C3)n2)cc(OC)c1OC (stereo not drawn) [TCMDC-133623],58.38%
16,O=C(Nc1ccc(F)cc1F)NC1CCN(c2ccnc3cc(Cl)ccc23)C1 (centres unmarked) [TCMDC-133658],-14.22%
17,Cc1[nH]c(C)c(-c2ccc(OCc3ccc(F)cc3)cc2)c(=O)c1Cl [TCMDC-132415],7.51%
18,CC(=O)N1N=C(c2ccc(F)cc2)Sc2c1nc(-c1ccccc1)n2C(C)=O [TCMDC-125192],62.08%
19,CSc1cccc(Nc2nc3ccc(S(=O)(=O)NCC(C)C)cc3n2C(C)C(C)C)c1 (centres unmarked) [TCMDC-136235],-38.43%
20,Cc1ccc(-n2c(=O)c3c(n4c(SC(C)C)nnc24)-c2ccccc2CC32CCCCC2)cc1 [TCMDC-125077],-67.75%
21,CCOCCCn1c(=N)c(C(=O)NCc2ccc(OC)cc2)cc2c(=O)n3cccc(C)c3nc21 [TCMDC-125406],75.07%
22,O=C(Nc1ccc(Cl)cc1)Nc1cccc(-c2cc(CNCCc3ccccc3)oc2-c2ccncc2)c1 [TCMDC-135557],-5.534%
23,Cc1cc(N[C@@H](Cc2ccccc2)C(=O)NCCOc2ccccc2)nc(NCCc2cccs2)n1 [TCMDC-134813],64.23%
24,N=c1c2c(n(Cc3ccccc3)c3c1CCC3)CCCC2 [TCMDC-124229],-1.262%
25,O=C(Nc1ccc(F)cc1)NC1CCN(c2ccnc3cc(Cl)ccc23)CC1 [TCMDC-133570],-24.37%

row,SMILES,% Inhibition
1,Cn1c(NC(=O)C2CCC(CNC(=O)c3ccc(O)c(-c4cccc([N+](=O)[O-])c4)c3)CC2)nc2ccccc21 (centres unmarked) [TCMDC-140883],1.197%
2,O=C(Nc1ccc(Cl)cc1)Nc1cccc(CCNCc2ccccc2)c1 [TCMDC-141913],74.03%
3,CN1CCC(N2CCN(Cc3cccc(-c4ccc(-c5nc6ccc(F)cc6[nH]5)cc4)c3)CC2)CC1 [TCMDC-133858],97.12%
4,COc1ccccc1C(=O)N1CCN(Cc2cccs2)CC1 [TCMDC-139297],0.2209%
5,COc1ccc2nc(N3CCNCC3)nc(NCCCc3ccccc3)c2c1 [TCMDC-138367],61.05%
6,CCOCc1cn(CC(=O)c2ccc(-c3ccccc3)cc2)c(C)nc1=N [TCMDC-124243],-19.83%
7,COC(=O)c1cccc(CNCc2ccc(-c3cccc(-c4nc5ccccc5[nH]4)c3)cc2)c1.O=C(O)C(F)(F)F [TCMDC-132555],70.67%
8,CN1CCN(c2ccc(Nc3nccc(-c4cnn5ncccc45)n3)cc2Cl)CC1 [TCMDC-138688],55.04%
9,Cc1ccc(NC(=O)Cc2noc(CC3CCCN3C(=O)N[C@@H](C)c3ccccc3)n2)cc1 (stereo partly drawn) [TCMDC-134994],0.878%
10,Oc1ccc2nc(Nc3ccccc3)nc(NCCc3ccccc3)c2c1 [TCMDC-138404],68.97%
11,O=C(NCCc1ccc(Cl)c(Cl)c1)[C@@H]1CCCN1C(=O)c1ccc(O)c(-c2cccc(C(F)(F)F)c2)c1 [TCMDC-140822],3.039%
12,Cc1ccc(-c2cnc3[nH]cc(-c4ccc(C(=O)O)c(C)c4)c3c2)cc1C.O=C(O)C(F)(F)F [TCMDC-136381],18.23%
13,CC[C@@]1(O)C(=O)OCc2c1cc1n(c2=O)Cc2c-1nc1cc3c(cc1c2CN1CCOCC1)OCO3 [TCMDC-131876],7.387%
14,Clc1ccc2nc(-c3cccnc3)[nH]c2c1 [TCMDC-142012],6.492%
15,COc1cc2ncnc(Nc3ccc4nc(-c5ccccc5)[nH]c4c3)c2cc1OC [TCMDC-137191],-26.1%
16,Cc1ccc(NC(=O)Nc2ccc(Cl)c(C(F)(F)F)c2)cc1-c1ccc(C(=O)NCCN2CCOCC2)cc1 [TCMDC-133589],4.722%
17,Cc1cc(N(C)C2CCN(C)C2)nc(Nc2ccccc2Cl)n1 (centres unmarked) [TCMDC-137007],12.36%
18,Cc1cccc(CNc2ncc(C)c(NCCC(=O)Nc3ccccc3)n2)c1 [TCMDC-134848],47.31%
19,CCN(CCCN1CCCCC1)c1cc(C)nc(Nc2ccc(F)c(C(F)(F)F)c2)n1 [TCMDC-132433],31.89%
20,COc1ccc2nccc([C@@H](O)CN3CCC(NCc4cc5c(Cl)cccc5[nH]4)CC3)c2c1 [TCMDC-140695],48.39%
21,O=C(O)C(F)(F)F.c1cncc(CCNCc2ccc(-c3cccc(-c4nc5ccccc5[nH]4)c3)cc2)c1 [TCMDC-132554],4.222%
22,COc1ccc2nc(Nc3nc4ccncc4[nH]3)sc2c1 [TCMDC-131950],20.19%
23,N#CCSc1nnc(-c2ccccc2)c2ccccc12 [TCMDC-123867],67.4%
24,CN1CCC(N2CCN(Cc3ccc(-c4ccc(-c5nc6ccc(F)cc6[nH]5)s4)cc3)CC2)CC1 [TCMDC-133859],93.67%
25,Cc1cc(=O)oc2c1ccc1oc(C(O)c3ccc(Cl)cc3)c(C)c12 (centres unmarked) [TCMDC-123999],-9.04%
